High-throughput results (PubChem BioAssay)
Only some compounds are listed: those with a hit (about 6.6% of all), similar ones and a draw of the others.
Mdm2-MdmX inh: inhibitors of human Mdm2-MdmX association, primary screen, cell-based, luminescence, split luciferase, SaOS-2, uHTS; SaOS-2 split-luciferase Mdm2/MdmX complementation; inhibition, % at 8 µM; AID 485346, 2010; 3% of 330,000 active;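 active means inhibition of at least 50% at 8 µM in the primary screen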
Target sequence (O15151 whole entry, looked up): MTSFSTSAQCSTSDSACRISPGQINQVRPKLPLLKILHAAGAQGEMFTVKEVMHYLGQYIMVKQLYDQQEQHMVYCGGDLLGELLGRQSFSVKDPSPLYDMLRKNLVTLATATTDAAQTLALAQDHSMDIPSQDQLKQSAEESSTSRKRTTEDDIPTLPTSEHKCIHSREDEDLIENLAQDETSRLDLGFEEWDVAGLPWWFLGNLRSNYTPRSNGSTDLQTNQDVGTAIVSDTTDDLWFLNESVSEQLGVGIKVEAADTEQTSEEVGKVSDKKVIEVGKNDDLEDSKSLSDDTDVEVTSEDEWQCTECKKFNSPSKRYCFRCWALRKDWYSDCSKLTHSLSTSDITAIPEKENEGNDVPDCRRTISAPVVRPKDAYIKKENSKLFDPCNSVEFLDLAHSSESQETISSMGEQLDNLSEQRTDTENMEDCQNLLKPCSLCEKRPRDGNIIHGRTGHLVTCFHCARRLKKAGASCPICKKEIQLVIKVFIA
Target sequence (Q00987 whole entry, looked up): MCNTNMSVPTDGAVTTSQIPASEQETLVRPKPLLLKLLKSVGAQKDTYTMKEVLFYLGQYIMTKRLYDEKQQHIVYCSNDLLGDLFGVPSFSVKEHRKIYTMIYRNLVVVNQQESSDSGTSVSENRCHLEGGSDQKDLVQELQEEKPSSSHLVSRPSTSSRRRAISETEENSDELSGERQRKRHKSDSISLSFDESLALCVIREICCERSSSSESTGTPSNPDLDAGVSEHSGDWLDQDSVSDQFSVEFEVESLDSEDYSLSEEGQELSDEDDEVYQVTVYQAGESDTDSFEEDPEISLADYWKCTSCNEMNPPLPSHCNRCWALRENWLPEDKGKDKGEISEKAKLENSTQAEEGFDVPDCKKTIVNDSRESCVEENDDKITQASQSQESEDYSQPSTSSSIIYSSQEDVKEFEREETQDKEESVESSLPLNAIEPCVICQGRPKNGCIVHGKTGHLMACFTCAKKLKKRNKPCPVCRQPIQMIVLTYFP
CSC inhib: cancer stem cell viability inhibitors, primary screen, luminescence; cancer stem cell-like cells viability; inhibition, % at 7.5 µM; 1.1% of 300,000 active; AID 2717, 2010; in the data active means inhibition above about 75%; tested in HMLE shEcad cells
Gli-Sufu antag: Gli-Sufu pathway antagonists, primary screen, luciferase luminescence, Sufu-KO-LIGHT cells, uHTS; Sufu-KO-LIGHT fibroblasts, Gli luciferase reporter luminescence; inhibition, % at 5 µM; 0.74% of 340,000 active;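 active means inhibition above about 55%, limit read from the data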;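 further: 0% = DMSO-treated cells and 100% = wells with medium but no cells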
NR3A LBD binder: binders of NR3A ligand-binding domain, primary screen, biophysical, differential scanning fluorimetry, uHTS; NR3A LBD differential scanning fluorimetry, Tm shift; 0% = protein alone, 100% = glycine-bound protein; Tm shift relative to glycine control, % at 25 µM; Glutamate receptor ionotropic, NMDA 3A (GRIN3A) ligand-binding domain; 2.5% of 340,000 active;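 active means melting temperature shift of at least 10% of the positive control shift, at one fixed dose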
MPTP block: mitochondrial permeability transition pore inhibitors, primary screen, biochemical, isolated mouse mitochondria, absorbance; inhibition, % at 10 µM; 1.4% of 360,000 active; Ca2+ swelling absorbance, 30 min;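 active means inhibition of 50% or more, scaled per plate between neutral and stimulator controls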;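 further: 0% = DMSO wells given calcium and 100% = 1 mM EGTA wells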
Beta apoptosis: inhibitors of cytokine-induced beta cell apoptosis, primary screen, luminescence | INS-1E cytokine-induced death, ATP luminescence, 48 h; percent of positive-control rescue, neutral wells zero | protection from apoptosis, % (concentration not given with the values) | 0.8% of 300,000 active | AID 435005, 2010;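 active means Every replicate reaches about 75%, or at least half do and their mean reaches it too, limit read from the data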;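 further: 0% = cytokine-treated negative control wells and 100% = positive control rescue; higher means more ATP so stronger rescue from cytokine killing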
The depositor's hits bear a star; . = not tested or not shown.

SMILES	Mdm2-MdmX inh	CSC inhib	Gli-Sufu antag	NR3A LBD binder	MPTP block	Beta apoptosis
COc1ccc(-c2nn(-c3ccccc3)cc2/C=N/Nc2ccc3ccccc3n2)cc1OC	21.1	4.6	7.5	5.1	14.9	86.2*
O=C(Nc1cccc(O)c1)c1cc(-c2ccccc2Cl)on1	-18.2	30.6	-28.7	29.9*	0.9	-6.2
CCOc1ccc(/C=N/NC(=O)c2nnn(-c3nonc3N)c2-c2cccs2)cc1	5.7	-18.6	-2.7	12.7*	-2.1	-3.8
CC1CN(c2ncnc3c2oc2ccccc23)CC(C)O1 (stereo unspecified)	-39.4	3.6	46.9	1.3	-5.8	-3.2
CN(C1=C(NC(=O)c2ccccc2)C(=O)c2ccccc2C1=O)C1CCS(=O)(=O)C1 (stereo unspecified)	20.8	14.3	.	.	1.8	97.3*
COc1ccc(Cl)cc1C(=O)NNC(=O)c1[nH]c(C)c(C(C)=O)c1C	7.4	-21.1	-4.4	15.4*	0.3	0.4
O=C(Nc1ccccc1N1CCCC1)c1cccc(-c2cc3ccccc3oc2=O)c1	-5.8	90.1*	-77.0	-1.7	13.1	5.8
O=c1[nH]c(C2CCN(S(=O)(=O)c3cccc(C(F)(F)F)c3)CC2)nc2c1nnn2Cc1cccc(F)c1	34.5	9.2	26.9	15.8*	0.0	.
Cc1ccc2[nH]c(-c3cccc(N)c3)cc2c1	-165.5	4.7	-76.7	30.6*	1.6	-7.5
CCc1nnc(NC(=O)C2CCCN2C(=O)Nc2ccc(C)cc2)s1 (stereo unspecified)	24.9	.	-13.6	-0.4	-1.1	-5.2
Nc1ccc2c(c1)C(=O)c1ccc(Br)cc1-2	.	.	-13.7	25.7*	2.5	.
O=C(/C=C/c1c[nH]c2ccccc12)c1ccccc1	-189.3	16.5	-41.7	23.8*	5.4	-4.1
COc1ccccc1C(=O)N/N=C/c1ccc2c(c1)OCO2	-21.0	14.4	-42.1	-0.1	-1.8	19.9
COc1ccc(NC(=O)c2cc3ccccc3cc2O)cc1	-56.9	86.5*	-4.8	7.1	6.7	-10.5
O=C(Cc1nnc(NC(=O)Nc2ccccc2)s1)NCc1ccccc1	37.0	-8.6	11.4	-2.3	2.8	-4.8
COCc1ccc(CN2CCC(C(=O)Nc3cccc(-c4cscn4)c3)CC2)o1	20.2	-5.4	-11.0	-4.1	2.2	-10.4
CC(C)(C)c1ccc(C(=O)N2CCC2(C)C(=O)Nc2cccc3ccccc23)cc1 (stereo unspecified)	.	.	.	.	0.7	.
Cc1ccccc1NCC(=O)N/N=C/c1c[nH]c2ccccc12	27.7	24.2	-5.7	23.9*	-0.3	-7.4
CSc1ccc(Cl)c(C(=O)OCC(=O)NC2CC2)c1	5.5	2.0	2.7	11.7*	-3.7	-3.5
C[C@@H]1CN([C@H](C)CO)C(=O)c2cc(NC(=O)Nc3ccc(C(F)(F)F)cc3)ccc2O[C@H]1CN(C)C(=O)Nc1ccc(F)cc1	.	.	12.8	18.4*	-1.3	.
O=c1c2cccc3c2c(nn1CN1CCOCC1)-c1ccccc1-3	43.1	7.4	-10.1	-1.4	0.0	4.0
Cc1ccc(C)c(N(CC(=O)Nc2ccc(-c3nc4ccc(C)cc4s3)cc2)S(C)(=O)=O)c1	4.5	70.1	-26.8	23.5*	3.3	1.1
CCOC(=O)/C(=N/Nc1ccc(Cl)cc1)S(=O)(=O)c1ccc(Cl)cc1	-11.9	16.6	-13.0	1.4	2.3	-2.2
Cc1ccccc1Nc1nc(N)nc(COC(=O)/C=C/c2ccco2)n1	-13.9	11.5	-9.9	-1.2	-0.7	1.8
O=[N+]([O-])c1ccc(NN=Cc2cccc(O)c2)nc1	.	.	-50.7	12.3*	1.3	.
SMILES	Mdm2-MdmX inh	CSC inhib	Gli-Sufu antag	NR3A LBD binder	MPTP block	Beta apoptosis
COc1ccc2nc3sc(C(=O)NCCCN4CCc5ccccc5C4)cc3cc2c1	-12.3	5.1	-20.1	23.2*	45.2	-8.9
O=C(CN1C(=O)NC(c2ccccc2)(c2ccccc2)C1=O)NCCc1ccc(F)cc1	11.4	.	3.6	0.5	0.0	5.2
S=C(Nc1ccc2cn[nH]c2c1)Nc1ccccc1Cl	-29.5	-2.9	-37.8	3.9	-1.3	0.1
O=[N+]([O-])c1ccc(S(=O)(=O)N2CCN=C2SCc2ccc(F)cc2)cc1	10.0	-2.2	1.5	1.7	-0.7	-1.0
CCOC(=O)CNC(=O)CSc1nc2cccnc2n1Cc1ccccc1	-12.8	.	-2.7	-0.4	3.9	1.6
O=c1[nH]c(=S)[nH]cc1Oc1ccccc1	.	.	2.6	-1.2	0.6	.
O=C(Nc1ccc(NC(=O)c2cccs2)cc1)c1ccc(Br)o1	-13.3	2.3	-10.8	24.3*	1.8	0.3
O=C(COc1cccc2cccnc12)N/N=C/c1ccccc1O	40.2	16.8	43.4	-0.1	1.3	2.4
COc1cc2cnc(-c3ccccc3)c(-c3cccc(C(F)(F)F)c3)c2cc1OC	43.4	127.8*	1.9	-11.2	0.4	3.8
COc1ccc(NS(=O)(=O)c2cccs2)c(OC)c1	13.8	-4.4	-0.6	15.5*	2.9	0.1
COc1ccc(Cl)cc1Nc1nc(N)c2ccccc2n1	-70.3	18.0	-6.7	16.2*	3.2	5.0
O=C(CN1C(=O)S/C(=C/c2ccccn2)C1=O)N1CCOCC1	0.5	11.7	-0.2	0.2	-0.6	-5.3
C[C@@H]1CCCCO[C@@H](CN(C)Cc2ccccc2)[C@@H](C)CN([C@H](C)CO)C(=O)c2cc(NC(=O)Nc3cccc4ccccc34)ccc2O1	.	.	.	.	-1.2	.
O=C(c1cc(COc2ccc(F)cc2Cl)on1)N1CCCCCC1	-158.1	.	-65.8	14.5*	-0.6	.
COc1ccc(C)cc1N1C(=N)/C(=C2/Nc3ccccc3S2)C(c2ccccc2)C1=O (stereo unspecified)	.	111.9*	-8.2	-3.5	-0.7	-3.0
CCCCNC(=O)C1(C)CCN1C(=O)c1cccc2c1OCCO2 (stereo unspecified)	.	.	.	.	1.1	.
O=C(Nc1ccc(Cl)cc1)c1ccc(-c2ccccn2)s1	-4.5	0.9	-63.1	30.5*	4.2	-7.2
CCOc1ccc(-c2c(C(=O)N/N=C/c3ccc(Cl)cc3)nnn2-c2nonc2N)cc1	19.3	-6.5	38.8	13.4*	-0.7	-1.7
Fc1cccc(F)c1/C=N/NC(=S)Nc1cccnc1	6.7	-11.4	3.1	-2.4	-0.3	.
COc1cc(/C=N/Nc2ccc([N+](=O)[O-])cn2)cc(OC)c1O	28.7	12.5	8.6	1.2	1.0	4.5
NCC(O)COCCC12CC3CC(CC(C3)C1)C2 (stereo unspecified)	13.4	-12.5	0.2	1.7	8.6	-1.6
COc1ccc(OCCCC(=O)NCCc2ccc(OC)c(OC)c2)cc1	7.3	-7.0	-0.2	-1.1	0.5	-2.4
